A selection: hits, their analogues and other compounds. The true share with any hit is near 3.4%.
Cardio protect: cardioprotection against H2O2-induced cell death, primary screen, uHTS, H9c2 cells, ATPLite luminescence; protection from H2O2 cell death, % at 20 µM; H9c2 cardiomyocytes, H2O2 injury protection, 2 h; 0.63% of 360,000 active; AID 588492, 2011;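 active means compounds giving at least 50% protection of heart cells from peroxide-induced death in the single-dose screen, raw or plate-pattern-corrected value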;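 further: 0% = DMSO wells with peroxide and 100% = DMSO wells without peroxide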
COUP-TFII inh: NR2F2 transcriptional activity inhibitors, primary screen, cell-based, luciferase reporter, HEK293T, luminescence; HEK293T NGFI-A luciferase reporter; inhibition, % at 8.6 µM; 0.7% of 370,000 active; AID 686940, 2013;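 active means inhibition above a per-plate cutoff, mean inhibition of test wells between control levels plus 3 SD, cut at about 38% in these data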;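 further: cells cotransfected with COUP-TFII expression vector driving the NGFI-A reporter; 0% = median of COUP-TF2 test wells and 100% = reporter-only cells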
Target sequence (P24468 whole entry, looked up): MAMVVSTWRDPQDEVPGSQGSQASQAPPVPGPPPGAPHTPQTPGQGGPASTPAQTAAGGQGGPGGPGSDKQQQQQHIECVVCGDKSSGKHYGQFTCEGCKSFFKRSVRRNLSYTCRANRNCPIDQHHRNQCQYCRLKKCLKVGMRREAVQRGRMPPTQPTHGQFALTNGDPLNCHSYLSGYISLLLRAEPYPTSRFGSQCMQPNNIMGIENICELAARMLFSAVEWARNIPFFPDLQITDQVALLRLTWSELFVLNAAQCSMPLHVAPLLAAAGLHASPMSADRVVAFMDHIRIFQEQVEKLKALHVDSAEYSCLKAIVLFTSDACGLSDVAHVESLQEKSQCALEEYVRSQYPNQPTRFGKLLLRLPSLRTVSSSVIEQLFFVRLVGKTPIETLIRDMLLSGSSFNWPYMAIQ
Gli-Sufu block: Gli-Sufu pathway antagonists, primary screen, luciferase luminescence, Sufu-KO-LIGHT cells, uHTS. Sufu-KO-LIGHT fibroblasts, Gli luciferase reporter luminescence. inhibition, % at 5 µM. 0.74% of 340,000 active;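 active means inhibition above about 55%, limit read from the data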;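 further: 0% = DMSO-treated cells and 100% = wells with medium but no cells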
FXN GAA850 act: FXN promoter activators, primary screen, cell-based, luciferase luminescence, HEK293 lucGAA850; HEK293 lucGAA850 FXN promoter luciferase reporter, 24 h; percent of 10 µM SAHA response; 0.56% of 360,000 active; activation, % at 6 µM;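 active means activation above the average of all compounds screened plus 3 SD, cutoff fixed separately per campaign, cut at about 7.5% in these data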;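 further: 0% = DMSO wells and 100% = 10 µM SAHA wells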
GalR3 antagonist: GalR3 antagonists in HEK293 cells, primary screen, cell-based, fluorescence readout; HEK293 GalR3-CNG cAMP membrane potential fluorescence; galR3 body fused to GalR1 C-terminus; inhibition, % at 3 µM; 0.44% of 360,000 active; AID 651719, 2012;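 active means inhibition above the screen-wide average plus 3 SD, cut at about 13% in these data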;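 further: forskolin and galanin both at EC90 stimulate the cells; cAMP rise reported by CNG channel membrane potential dye signal; 0% = forskolin plus galanin with DMSO and 100% = forskolin alone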
SMARCA2 activ: SMARCA2 (BRM) function activators, primary screen, cell-based, luminescence, high throughput. MG213 cells, MMTV-luciferase reporter, dexamethasone, overnight. activation, % at 9.1 µM. 1% of 370,000 active; in the data active means activation above about 7.8%;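 further: 0% = vehicle wells and 100% = reference activator wells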
SMARCA2 act conf: SMARCA2 (BRM) function activators, confirmation, cell-based, luminescence, triplicate | shares compounds with SMARCA2 activ | MG213 cells, MMTV-luciferase with dexamethasone, overnight; MG213 cells expressing E1A, Rb sequestered; DMSO wells 0%, reference activator 100% | activation, % at 9.1 µM | 30% of 3,500 active | AID 652260, 2013;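 active means activation above its plate's cutoff, the mean activation of tested wells plus 3 SD, cut at about 7.9% in these data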
GAL4-VP16 Luc: GAL4-VP16 luciferase reporter activation, counter-screen for SMARCA2 (BRM) activator project, cell-based, pG5luc, luminescence, high throughput; activation, % at 9.1 µM; HEK293 GAL4-VP16 pG5luc reporter; scaled: DMSO wells 0%, SAHA wells 100%; AID 686939, 2013; 41% of 3,500 active; shares compounds with SMARCA2 activ;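 active means activation above the solvent-only control well mean plus 3 SD, averaged across control plates, cut at about 5.2% in these data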
The depositor's hits bear a star.

How did COc1ccccc1Oc1ccc(N/C=C/C(=O)c2ccc(C)o2)cc1 do in these assays?
Cardio protect: -7; COUP-TFII inh: 18; Gli-Sufu block: -46; FXN GAA850 act: 3; GalR3 antagonist: -5; SMARCA2 activ: 1

How did COc1ccc(-c2cnc3c(NC(C)=O)cc(-c4ccsc4)cn23)cc1OC do in these assays?
Cardio protect: 32; FXN GAA850 act: 3

What do the screens show for `COc1ccc(-c2cc3ccc(O)cc3oc2=O)cc1OC`?
Cardio protect: 4; COUP-TFII inh: -30; Gli-Sufu block: 0; FXN GAA850 act: 5; GalR3 antagonist: -6; SMARCA2 activ: 8.5*; SMARCA2 act conf: 6; GAL4-VP16 Luc: 3

What do the screens show for `COC(=O)C1CN(C2CCCC2)CCS(=O)(=O)N1Cc1cn(Cc2ccc(C)cc2)nn1` (centres undefined)?
COUP-TFII inh: 3; SMARCA2 activ: -3

Results for Cn1nc2sc3ccccc3n2c(=O)c1=O ?
Cardio protect: 2; COUP-TFII inh: 10; Gli-Sufu block: 1; FXN GAA850 act: 0; GalR3 antagonist: -2; SMARCA2 activ: -5

What do the screens show for `CCSc1nnc(CCNC(=O)OC(C)(C)C)o1`?
Cardio protect: 5; COUP-TFII inh: -3; Gli-Sufu block: -2; FXN GAA850 act: 0; GalR3 antagonist: -2; SMARCA2 activ: 9.5*; SMARCA2 act conf: -2; GAL4-VP16 Luc: 0

Results for CCCN(C(=O)CSCC(=O)Nc1ccc(OC)cc1)c1c(N)n(Cc2ccccc2)c(=O)[nH]c1=O ?
Cardio protect: -3; COUP-TFII inh: -18; Gli-Sufu block: 4; FXN GAA850 act: 3; GalR3 antagonist: -4; SMARCA2 activ: -1

Results for N#Cc1ccccc1OCC(=O)Nc1ccc2c(c1)OCCO2 ?
Cardio protect: 0; COUP-TFII inh: -38; Gli-Sufu block: -20; FXN GAA850 act: 2; GalR3 antagonist: -3; SMARCA2 activ: 8.5*; SMARCA2 act conf: 4; GAL4-VP16 Luc: 6.3*

What do the screens show for `COc1ccc([C@H]2CC(=O)C[C@@H](CCn3cc(-c4ccc(F)cc4)nn3)O2)cc1`?
COUP-TFII inh: -9; GalR3 antagonist: -6; SMARCA2 activ: 9.6*; SMARCA2 act conf: -3; GAL4-VP16 Luc: 1

How did CN(C)CCCNc1nc2sc3c(c2c(=O)n1CCc1ccccc1)CCCCC3 do in these assays?
Cardio protect: -13; COUP-TFII inh: -13; Gli-Sufu block: 12; FXN GAA850 act: 3; GalR3 antagonist: -5; SMARCA2 activ: 10*; SMARCA2 act conf: -5; GAL4-VP16 Luc: 2

How did O=C(COC(=O)c1ccc(Cl)c(S(=O)(=O)N2CCCCC2)c1)NC1CCCCC1 do in these assays?
Cardio protect: -1; COUP-TFII inh: -6; FXN GAA850 act: -1; GalR3 antagonist: 0; SMARCA2 activ: 15*; SMARCA2 act conf: 2; GAL4-VP16 Luc: -1

Results for CC(=O)c1cccc(OCC(=O)c2cc(C)n(-c3cc(C)on3)c2C)c1 ?
Cardio protect: -34; COUP-TFII inh: 9; Gli-Sufu block: 2; FXN GAA850 act: 0; GalR3 antagonist: -5; SMARCA2 activ: -5

How did C[C@H](CO)N1C[C@H](C)[C@@H](CN(C)C(=O)CCC(F)(F)F)OCc2cn(nn2)CCCC1=O do in these assays?
COUP-TFII inh: -19; GalR3 antagonist: -1; SMARCA2 activ: 8.4*; SMARCA2 act conf: 0; GAL4-VP16 Luc: 1

How did CC(=O)NC(=S)Nc1ccc(-c2nc3ccc(C)cc3s2)cc1 do in these assays?
Cardio protect: -9; COUP-TFII inh: -31; Gli-Sufu block: -99; FXN GAA850 act: 2; GalR3 antagonist: -4; SMARCA2 activ: 18*; SMARCA2 act conf: 5; GAL4-VP16 Luc: 9.2*

How did CCN(CC)C(=O)CC[C@H]1CC[C@]2(CCCN(C(=O)c3ccno3)C2)O1 do in these assays?
COUP-TFII inh: -9; SMARCA2 activ: 1

Results for Clc1ccc([C@H]2OC[C@@]3(CNC4CCCCC4)CS[C@H](c4ccc(Cl)cc4)N23)cc1 ?
COUP-TFII inh: -15; SMARCA2 activ: 0

What do the screens show for `N=c1n(CC(=O)c2ccc(Br)s2)c2ccccc2n1Cc1ccccc1`?
Cardio protect: -14; COUP-TFII inh: -20; Gli-Sufu block: -3; FXN GAA850 act: -2; GalR3 antagonist: -5; SMARCA2 activ: 8.2*; SMARCA2 act conf: 23*; GAL4-VP16 Luc: 2

Results for O=C1CN(C(=S)NC(=O)c2ccc(-c3ccccc3)cc2)CCN1 ?
Cardio protect: -16; COUP-TFII inh: -45; Gli-Sufu block: -12; FXN GAA850 act: 3; GalR3 antagonist: 5; SMARCA2 activ: 10*; SMARCA2 act conf: 7; GAL4-VP16 Luc: 4

What do the screens show for `COC(=O)c1sc2nc(-c3ccco3)ccc2c1N`?
Cardio protect: -13; COUP-TFII inh: -19; Gli-Sufu block: -66; FXN GAA850 act: 7; GalR3 antagonist: 3; SMARCA2 activ: 8.0*; SMARCA2 act conf: 14*; GAL4-VP16 Luc: 6.5*

How did CCN(CC)S(=O)(=O)c1ccc(NC(=O)CO/N=C(\N)c2ccccc2)cc1 do in these assays?
Cardio protect: -2; COUP-TFII inh: -5; Gli-Sufu block: -3; FXN GAA850 act: 0; GalR3 antagonist: -4; SMARCA2 activ: -1

What do the screens show for `Cc1cc(NCc2ccccn2)nc2ccccc12`?
Cardio protect: -2; COUP-TFII inh: 3; Gli-Sufu block: -2; FXN GAA850 act: 0; GalR3 antagonist: -6; SMARCA2 activ: -2

Results for COc1ccc(Cl)cc1NC(=O)CSc1nnc(C)c(=O)n1N ?
Cardio protect: 9; COUP-TFII inh: 0; Gli-Sufu block: -4; FXN GAA850 act: 1; GalR3 antagonist: -3; SMARCA2 activ: 8.3*; SMARCA2 act conf: 6; GAL4-VP16 Luc: 0
